The test system of assay [1] is Tyrosine-protein kinase ABL1 (Homo sapiens), P00519 [T315I]. To be noted: at 1 µM.
The subject of assay [2] is Tyrosine-protein kinase ABL1 (Homo sapiens), P00519 [Y253F]. To be noted: at 0.1 µM.
The test system is the same in assay [3]. The following applies: at 1 µM.
The target in assay [4] is Tyrosine-protein kinase ABL1 (Homo sapiens) (UniProt P00519). The following applies: at 0.1 µM.
Assay [5] has the same target. To be noted: at 1 µM.
Assay [6] concerns the target ALK tyrosine kinase receptor (Homo sapiens) (UniProt Q9UM73). To be noted: at 0.1 µM.
The target is the same in assay [7]. To be noted: at 1 µM.
Assay [8] has as its target Tyrosine-protein kinase ABL2 (Homo sapiens) (UniProt P42684). The following applies: at 0.1 µM.
For assay [9] the target is unchanged. To be noted: at 1 µM.
The target of assay [10] is Tyrosine-protein kinase receptor UFO (Homo sapiens) (UniProt P30530). The following applies: at 0.1 µM.
Assay [11] shares this target. To be noted: at 1 µM.
Assay [12] addresses Tyrosine-protein kinase Blk (Homo sapiens) (UniProt P51451). The following applies: at 0.1 µM.
For assay [13] the target is unchanged. To be noted: at 1 µM.
In assay [14] the target is T1, Cytoplasmic tyrosine-protein kinase BMX (Homo sapiens) (UniProt P51813).
T1 sequence (whole entry): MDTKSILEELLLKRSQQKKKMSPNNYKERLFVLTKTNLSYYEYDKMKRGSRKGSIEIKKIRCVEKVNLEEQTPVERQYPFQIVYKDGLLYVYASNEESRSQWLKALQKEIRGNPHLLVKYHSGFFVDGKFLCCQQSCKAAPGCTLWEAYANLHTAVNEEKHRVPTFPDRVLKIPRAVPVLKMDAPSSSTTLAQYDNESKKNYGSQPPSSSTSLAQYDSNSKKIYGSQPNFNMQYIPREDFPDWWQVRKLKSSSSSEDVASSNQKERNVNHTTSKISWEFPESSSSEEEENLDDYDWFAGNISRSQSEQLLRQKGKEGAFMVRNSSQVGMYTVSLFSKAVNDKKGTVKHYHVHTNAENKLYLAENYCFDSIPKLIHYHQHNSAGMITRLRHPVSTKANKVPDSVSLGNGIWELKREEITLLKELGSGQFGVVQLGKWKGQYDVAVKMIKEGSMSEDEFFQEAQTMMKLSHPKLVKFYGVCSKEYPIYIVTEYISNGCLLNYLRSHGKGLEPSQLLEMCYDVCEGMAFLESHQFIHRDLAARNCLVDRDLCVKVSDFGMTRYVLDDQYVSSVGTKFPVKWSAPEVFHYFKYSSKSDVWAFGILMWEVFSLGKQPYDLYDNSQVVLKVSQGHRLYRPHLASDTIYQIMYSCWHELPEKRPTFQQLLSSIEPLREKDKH
To be noted: at 0.1 µM.

The target in assay [15] is T1, Cytoplasmic tyrosine-protein kinase BMX (Homo sapiens). To be noted: at 1 µM.
In assay [16] the target is Protein-tyrosine kinase 6 (Homo sapiens) (UniProt Q13882). To be noted: at 0.1 µM.
The target is the same in assay [17]. The following applies: at 1 µM.
Assay [18] deals with Tyrosine-protein kinase BTK (Homo sapiens) (UniProt Q06187). The following applies: at 0.1 µM.
The target is the same in assay [19]. To be noted: at 1 µM.
Assay [20] deals with Tyrosine-protein kinase CSK (Homo sapiens) (UniProt P41240). To be noted: at 0.1 µM.

Usually inhibition stands for the relative decrease from the control value, in per cent.

Tyrosine-protein kinase BTK (Homo sapiens), sequence (Q06187 whole entry): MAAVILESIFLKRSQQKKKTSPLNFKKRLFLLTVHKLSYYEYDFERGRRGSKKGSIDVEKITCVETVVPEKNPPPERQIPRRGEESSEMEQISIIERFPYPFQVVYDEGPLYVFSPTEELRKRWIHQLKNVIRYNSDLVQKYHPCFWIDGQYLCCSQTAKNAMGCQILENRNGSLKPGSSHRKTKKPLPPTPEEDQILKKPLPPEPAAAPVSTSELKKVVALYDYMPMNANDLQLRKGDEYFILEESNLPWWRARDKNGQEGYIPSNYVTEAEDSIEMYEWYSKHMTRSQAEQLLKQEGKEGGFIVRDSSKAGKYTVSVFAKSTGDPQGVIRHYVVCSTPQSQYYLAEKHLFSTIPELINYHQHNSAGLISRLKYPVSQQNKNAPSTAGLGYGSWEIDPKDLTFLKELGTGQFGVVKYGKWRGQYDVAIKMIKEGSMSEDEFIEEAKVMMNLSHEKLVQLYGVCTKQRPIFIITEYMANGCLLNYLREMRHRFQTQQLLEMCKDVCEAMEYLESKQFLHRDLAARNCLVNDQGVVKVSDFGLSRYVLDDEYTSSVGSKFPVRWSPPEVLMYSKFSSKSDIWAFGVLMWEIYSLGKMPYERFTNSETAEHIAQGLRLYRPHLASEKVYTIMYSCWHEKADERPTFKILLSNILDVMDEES
Tyrosine-protein kinase CSK (Homo sapiens), sequence (P41240 2-450 limits assumed): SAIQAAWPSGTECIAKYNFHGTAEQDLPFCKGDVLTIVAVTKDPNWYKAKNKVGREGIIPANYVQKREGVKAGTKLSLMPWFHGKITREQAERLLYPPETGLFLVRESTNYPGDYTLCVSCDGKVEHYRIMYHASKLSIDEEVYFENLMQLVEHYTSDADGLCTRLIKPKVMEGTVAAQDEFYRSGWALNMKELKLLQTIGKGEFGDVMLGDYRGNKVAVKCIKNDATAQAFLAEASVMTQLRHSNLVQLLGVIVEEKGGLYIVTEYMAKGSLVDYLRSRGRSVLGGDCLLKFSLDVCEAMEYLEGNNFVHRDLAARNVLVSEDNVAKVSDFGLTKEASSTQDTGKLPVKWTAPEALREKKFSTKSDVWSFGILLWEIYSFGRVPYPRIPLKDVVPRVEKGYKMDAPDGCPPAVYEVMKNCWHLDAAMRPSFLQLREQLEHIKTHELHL
Tyrosine-protein kinase Blk (Homo sapiens), sequence (P51451 2-505 limits assumed): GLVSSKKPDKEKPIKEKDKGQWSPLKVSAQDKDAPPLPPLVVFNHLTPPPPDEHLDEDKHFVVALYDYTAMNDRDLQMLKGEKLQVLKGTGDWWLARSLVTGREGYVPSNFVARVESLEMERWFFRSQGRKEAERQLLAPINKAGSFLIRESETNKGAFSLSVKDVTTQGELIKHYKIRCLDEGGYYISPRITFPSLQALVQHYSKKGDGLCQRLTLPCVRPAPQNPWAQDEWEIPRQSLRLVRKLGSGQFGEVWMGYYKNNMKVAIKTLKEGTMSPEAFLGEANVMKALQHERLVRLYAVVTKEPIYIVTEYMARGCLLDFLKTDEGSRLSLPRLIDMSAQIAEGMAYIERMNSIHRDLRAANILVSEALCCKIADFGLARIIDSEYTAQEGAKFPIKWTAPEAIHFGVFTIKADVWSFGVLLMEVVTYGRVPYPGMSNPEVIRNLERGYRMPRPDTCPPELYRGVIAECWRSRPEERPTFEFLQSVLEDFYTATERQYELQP
ALK tyrosine kinase receptor (Homo sapiens), sequence (Q9UM73 19-1620 limits assumed): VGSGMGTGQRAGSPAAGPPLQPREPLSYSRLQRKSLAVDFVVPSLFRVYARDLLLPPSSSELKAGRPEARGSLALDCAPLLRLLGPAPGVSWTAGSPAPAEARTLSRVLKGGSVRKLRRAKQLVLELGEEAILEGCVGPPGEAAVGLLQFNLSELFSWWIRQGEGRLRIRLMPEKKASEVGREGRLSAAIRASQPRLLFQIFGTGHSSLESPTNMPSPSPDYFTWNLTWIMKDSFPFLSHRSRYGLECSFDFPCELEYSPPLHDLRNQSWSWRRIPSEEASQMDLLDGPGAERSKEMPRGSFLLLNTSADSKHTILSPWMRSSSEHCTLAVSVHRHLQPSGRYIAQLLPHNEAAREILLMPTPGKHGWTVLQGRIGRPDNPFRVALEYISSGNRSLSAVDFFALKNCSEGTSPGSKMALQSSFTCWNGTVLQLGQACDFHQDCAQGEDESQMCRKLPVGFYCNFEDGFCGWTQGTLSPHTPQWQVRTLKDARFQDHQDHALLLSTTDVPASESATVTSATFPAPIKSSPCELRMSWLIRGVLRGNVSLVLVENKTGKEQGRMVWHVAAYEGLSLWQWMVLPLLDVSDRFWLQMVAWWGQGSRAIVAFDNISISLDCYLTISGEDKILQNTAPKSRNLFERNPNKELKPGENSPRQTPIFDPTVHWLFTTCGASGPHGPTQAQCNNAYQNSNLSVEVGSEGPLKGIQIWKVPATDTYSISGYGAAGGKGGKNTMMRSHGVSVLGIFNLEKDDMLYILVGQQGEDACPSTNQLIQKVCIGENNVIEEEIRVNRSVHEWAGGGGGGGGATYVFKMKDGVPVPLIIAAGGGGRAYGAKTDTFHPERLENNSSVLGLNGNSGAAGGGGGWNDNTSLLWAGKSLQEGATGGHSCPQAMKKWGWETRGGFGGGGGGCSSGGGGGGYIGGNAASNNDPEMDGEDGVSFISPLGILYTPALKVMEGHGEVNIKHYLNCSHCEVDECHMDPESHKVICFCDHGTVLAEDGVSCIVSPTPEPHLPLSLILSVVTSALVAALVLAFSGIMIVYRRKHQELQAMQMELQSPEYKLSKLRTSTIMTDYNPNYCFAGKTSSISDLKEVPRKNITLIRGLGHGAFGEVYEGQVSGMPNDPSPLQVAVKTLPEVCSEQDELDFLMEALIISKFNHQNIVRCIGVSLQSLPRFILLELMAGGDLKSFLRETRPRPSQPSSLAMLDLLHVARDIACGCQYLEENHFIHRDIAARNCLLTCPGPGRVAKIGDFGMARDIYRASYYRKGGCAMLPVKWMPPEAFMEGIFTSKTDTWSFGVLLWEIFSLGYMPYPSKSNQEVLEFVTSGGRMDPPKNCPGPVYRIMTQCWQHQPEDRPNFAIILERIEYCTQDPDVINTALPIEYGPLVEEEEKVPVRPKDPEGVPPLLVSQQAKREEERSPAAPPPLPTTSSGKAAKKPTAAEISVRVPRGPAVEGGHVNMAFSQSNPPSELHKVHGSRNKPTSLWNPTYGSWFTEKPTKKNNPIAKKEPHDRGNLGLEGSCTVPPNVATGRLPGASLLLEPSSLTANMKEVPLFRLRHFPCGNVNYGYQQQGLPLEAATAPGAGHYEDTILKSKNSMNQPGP
Tyrosine-protein kinase ABL2 (Homo sapiens), sequence (P42684 whole entry): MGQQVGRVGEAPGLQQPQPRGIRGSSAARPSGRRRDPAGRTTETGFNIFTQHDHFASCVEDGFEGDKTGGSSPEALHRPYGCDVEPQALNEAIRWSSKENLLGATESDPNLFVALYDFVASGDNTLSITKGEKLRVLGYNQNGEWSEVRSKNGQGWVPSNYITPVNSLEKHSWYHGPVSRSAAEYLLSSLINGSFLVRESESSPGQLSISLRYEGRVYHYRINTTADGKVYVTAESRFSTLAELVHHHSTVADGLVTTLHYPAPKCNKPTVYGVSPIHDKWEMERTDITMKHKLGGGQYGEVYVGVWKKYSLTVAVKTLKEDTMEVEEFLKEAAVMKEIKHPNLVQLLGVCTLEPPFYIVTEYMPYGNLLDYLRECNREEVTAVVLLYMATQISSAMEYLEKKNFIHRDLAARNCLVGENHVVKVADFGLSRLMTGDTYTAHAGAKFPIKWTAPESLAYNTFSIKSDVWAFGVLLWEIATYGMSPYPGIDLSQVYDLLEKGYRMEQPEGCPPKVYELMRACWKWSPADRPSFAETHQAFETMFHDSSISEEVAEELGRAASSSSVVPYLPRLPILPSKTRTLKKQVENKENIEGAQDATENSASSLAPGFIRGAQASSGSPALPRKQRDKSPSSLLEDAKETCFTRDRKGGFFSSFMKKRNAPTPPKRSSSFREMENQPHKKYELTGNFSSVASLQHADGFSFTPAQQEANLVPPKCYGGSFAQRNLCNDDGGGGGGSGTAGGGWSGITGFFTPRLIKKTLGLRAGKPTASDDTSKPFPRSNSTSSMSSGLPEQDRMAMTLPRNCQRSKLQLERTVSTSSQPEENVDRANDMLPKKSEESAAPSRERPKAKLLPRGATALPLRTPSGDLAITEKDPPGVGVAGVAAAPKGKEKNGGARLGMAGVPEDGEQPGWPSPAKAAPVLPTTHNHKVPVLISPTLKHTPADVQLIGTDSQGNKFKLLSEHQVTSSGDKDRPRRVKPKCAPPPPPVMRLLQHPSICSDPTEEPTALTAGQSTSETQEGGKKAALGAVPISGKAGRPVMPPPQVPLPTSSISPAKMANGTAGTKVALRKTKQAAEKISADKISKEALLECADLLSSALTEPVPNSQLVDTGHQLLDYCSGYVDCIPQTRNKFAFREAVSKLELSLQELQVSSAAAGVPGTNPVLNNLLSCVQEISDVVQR
Protein-tyrosine kinase 6 (Homo sapiens), sequence (Q13882 whole entry, looked up): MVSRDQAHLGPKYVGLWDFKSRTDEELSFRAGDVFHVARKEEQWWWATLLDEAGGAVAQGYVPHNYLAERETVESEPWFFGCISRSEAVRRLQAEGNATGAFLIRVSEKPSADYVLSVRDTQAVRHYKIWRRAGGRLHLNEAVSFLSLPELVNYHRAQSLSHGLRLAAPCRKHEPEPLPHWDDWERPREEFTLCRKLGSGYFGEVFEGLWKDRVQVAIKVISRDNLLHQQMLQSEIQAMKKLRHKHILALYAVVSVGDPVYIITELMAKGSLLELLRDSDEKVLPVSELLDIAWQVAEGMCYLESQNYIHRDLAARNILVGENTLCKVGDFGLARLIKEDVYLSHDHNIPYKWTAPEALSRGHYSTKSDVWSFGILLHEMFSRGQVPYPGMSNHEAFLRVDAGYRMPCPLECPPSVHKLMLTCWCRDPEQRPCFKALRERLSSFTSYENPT

As for `COc1ccc(COc2ccc(Cc3cnc(N)nc3N)cc2OC)cc1`, the inhibition in assay [1] is -2.04%; in [2], 3.15%; in assay [3], 0.75%; in [4], 3.16%; in assay [5], 7.34%; in [6], -0.54%. The inhibition was 0.01% in assay [7]; 3.27% in [8]; 5.98% in assay [9]; 4.25% in assay [10]; 8.25% in assay [11]; 0.45% in assay [12]. The inhibition in [13] was 0.47%; in [14], 0.39%; in [15], 2.06%; in assay [16], -1.66%; in assay [17], -1.6%; in assay [18], 0.23%. For the same compound, the inhibition was 3.61% in assay [19] and 0.54% in assay [20].
As for `NC(=O)c1cccc(Nc2nccc(Nc3cccc4[nH]ncc34)n2)c1`, the inhibition in assay [1] was 25.4%; in assay [2] it was 84.1%; in [3] it was 98.5%; in [4] it was 70.2%; in assay [5], 84.9%; in assay [6], -0.3%. Besides, the inhibition in [7] came out at 15.4%; in assay [8], 69.1%; in [9], 88.6%; in assay [10], 4.05%; in assay [11], 7.82%; in assay [12], 9.56%. Moreover, the inhibition in [13] is 66.3%; in assay [14], 21.6%; in assay [15], 73.8%; in [16], 68.6%; in [17], 99.7%; in assay [18] it was 3.23%. Besides, the results for the inhibition in assay [19] and in assay [20] were 19.9% and -2.2%, respectively.
As to `N#Cc1c(NC(=O)c2cccc3ccccc23)sc2c1CCCC2`, the inhibition amounted to 3.27% in assay [1]; 5.89% in [2]; 5.73% in assay [3]; 2.91% in assay [4]; 9.14% in [5]; 2.92% in assay [6]. The inhibition in assay [7] was 2.25%; in assay [8] it was 3.88%; in assay [9], 9.55%; in assay [10] it was -4.77%; in [11], -1.11%; in [12], 1.28%. Further, the inhibition in [13] was 2.44%; in assay [14] it was 3.61%; in [15], 2.91%; in assay [16], 3.4%; in [17] it was 3.17%; in assay [18], -1.4%. The inhibition worked out at 0.24% in assay [19] and 0.06% in assay [20].
Take `Cc1cc(O)cc(C)c1/C=C/c1cncc(-c2nn[nH]n2)c1`: the inhibition in [1] was 8.36%; in [2], 31.5%; in assay [3], 86.1%; in assay [4] it was 12.4%; in assay [5], 71.1%; in [6] it was -0.37%. For the same compound, the inhibition is 4.03% in assay [7]; 19.9% in [8]; 68.6% in [9]; -8.81% in assay [10]; -3.63% in assay [11]; 0.83% in [12]. In addition, the inhibition was 48.1% in assay [13]; 11.2% in [14]; 66.3% in [15]; 29.6% in [16]; 86.3% in assay [17]; -0.39% in assay [18]. The inhibition was 7.14% in assay [19] and 8.08% in assay [20].
On to `NS(=O)(=O)c1ccc(N/N=C2\C(=O)Nc3ccc(C(=O)NCCc4c[nH]cn4)cc32)cc1`, for which the inhibition in assay [1] came to 11.6%; in assay [2] it was 3.56%; in assay [3], 12.1%; in [4], 5.35%; in assay [5], 15.3%; in assay [6] it was 3.67%. For the same compound, the inhibition in assay [7] was 12.9%; in [8], 4.29%; in assay [9], 9.57%; in assay [10], -2.52%; in assay [11] it was 9.57%; in assay [12], 4.25%. Besides, the inhibition in [13] was 17.2%; in [14] it was -1.78%; in assay [15], 6.53%; in assay [16], 7.16%; in [17], 5.31%; in assay [18] it was 1.88%. For the same compound, the inhibition in assay [19] was found to be 1.29%; in assay [20] it was 8.17%.
For the compound `CC1=C(C(=O)Nc2ccc3[nH]ncc3c2)C(c2ccc(Cl)c(Cl)c2)CC(=O)N1` (stereo not given), the inhibition in [1] was found to be 2.96%; in [2], 2.96%; in assay [3], 0.52%; in assay [4], 2.43%; in [5] it was 7.38%; in assay [6], 0.6%. The inhibition in [7] was 3.88%; in [8], 2.19%; in [9] it was 3.97%; in assay [10] it was -2.18%; in [11], -5.55%; in assay [12] it was 1.97%. Also, the inhibition in assay [13] is 18.3%; in assay [14], -1.91%; in assay [15], 2.22%; in assay [16], 3.17%; in assay [17], 3.02%; in assay [18], 0.53%. Further, the inhibition in [19] turned out to be 3.13%; in assay [20] it was 1.65%.
For the compound `COc1cccc(-n2ncc3c(N/N=C/c4cccc(F)c4)ncnc32)c1`, the inhibition in assay [1] was 51.8%; in assay [2] it was 57.7%; in [3] it was 89.2%; in [4] it was 12%; in assay [5], 69.3%; in assay [6], -1.54%. Also, the inhibition was -1.21% in assay [7]; 3.52% in assay [8]; 52.4% in assay [9]; -2.89% in assay [10]; 1.49% in assay [11]; -0.8% in assay [12]. The inhibition was 17.9% in assay [13]; 16.8% in assay [14]; 13.8% in assay [15]; -0.23% in assay [16]; 5.33% in assay [17]; -5.62% in assay [18]. Moreover, the values for the inhibition in [19] and in assay [20] were -4.52% and 1.19%, respectively.
With `O=C1Nc2ccc(C(=O)c3ccco3)cc2C1=Cc1cc(Cl)c(O)c(Cl)c1`, the inhibition in assay [1] came out at 8.5%; in assay [2] it was 5.68%; in assay [3] it was 17.9%; in assay [4], 4.71%; in [5], 21.5%; in assay [6] it was 3.92%. Besides, the inhibition is 20.8% in assay [7]; 5.9% in assay [8]; 15.3% in assay [9]; -4.61% in [10]; -5.53% in assay [11]; 3.04% in assay [12]. The inhibition in assay [13] was 19.1%; in assay [14] it was -1.7%; in [15], 5.27%; in assay [16], 4.83%; in assay [17], 6.88%; in [18] it was 1.4%. Besides, the inhibition in assay [19] worked out at 1.76%; in assay [20], 6.31%.
Regarding `O=C(Nc1n[nH]c2nc(-c3ccco3)c(Br)cc12)C1CC1`, the inhibition in assay [1] was determined as 26.6%; in assay [2], 3%; in assay [3] it was 11.5%; in [4], 5.46%; in assay [5], 24.1%; in assay [6] it was 1.26%. The inhibition was 4.4% in assay [7]; 3.57% in [8]; 18.4% in assay [9]; -6.59% in [10]; -1.16% in [11]; 3.07% in assay [12]. The inhibition is 20.5% in assay [13]; 7.33% in assay [14]; 4.58% in assay [15]; 6.01% in assay [16]; 3.67% in [17]; -0.13% in [18]. Further, the inhibition in assay [19] is 4.11%; in assay [20], 6.94%.
As for `COc1ccc(-c2coc3ncnc(N)c23)cc1`, the inhibition in assay [1] is 2.72%; in [2], 4.98%; in assay [3] it was 10.8%; in assay [4] it was 3.7%; in assay [5] it was 12%; in assay [6] it was 4.4%. Also, the inhibition was 3.97% in assay [7]; 3.42% in [8]; 8.31% in assay [9]; -5.99% in [10]; -2.11% in assay [11]; 1.6% in [12]. For the same compound, the inhibition in assay [13] is 5.06%; in assay [14] it was 7.73%; in [15] it was 6.07%; in assay [16], 3.81%; in assay [17], 11.8%; in assay [18], 0.04%. The inhibition came to 2.7% in assay [19] and 2.45% in assay [20].

Source of the values: ChEMBL document CHEMBL1961873, “Compounds: GSK PKIS; Assays: Nanosyn kinase panel” (2012).
